# PubChem BioAssay (EPA / NIEHS)
# Several values for one entry are separate records, joined by “and”; a condition that tells them apart may be missing. Identical values can stand only once. Records with an inconclusive call do not appear. The source holds several records for some structures; these can differ, active in one and inactive in another. Activity calls are given as the source filed them. The calls were made as follows, unless noted: active = hit-call score of the fitted dose curve at least 0.9, where 1 is the maximum; inactive = score below 0.9.
# Legend:
# [1] = IUF_NPC2c_oligodendrocyte_migration_120hr: Leibniz Research Institute for Environmental Medicine (IUF) 120-hour Neural Progenitor Cell Migration Assay for Oligodendrocyte Migration (NPC2c) (AID 2284297)
# Method in brief: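 Exposure runs 5 days from differentiation onset at 37C, seven concentrations plus solvent control, DMSO at most 0.1%, applied to primary hNPC spheres on laminin. After fixation, O4 immunostaining gives oligodendrocyte distance from the sphere core, relative to radial glia migration.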
# [2] = IUF_NPC2a_radial_glia_migration_120hr: Leibniz Research Institute for Environmental Medicine (IUF) 120-hour Neural Progenitor Cell Migration Assay for Radial Glia Migration (NPC2a) (AID 2284298)
# Method in brief: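 Migration distance in um, sphere core edge to migration-area edge, derived by nuclei-density algorithm from Hoechst images after 120 h compound exposure. Primary hNPC spheres differentiated on poly-D-lysine/laminin in N2 medium, 37C; medium half-replaced day 3.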
# [3] = IUF_NPC2a_radial_glia_migration_72hr: Leibniz Research Institute for Environmental Medicine (IUF) 72-hour Neural Progenitor Cell Migration Assay for Radial Glia Migration (NPC2a) (AID 2284299)
# Method in brief: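 Spheres of human primary neural progenitors migrate on poly-D-lysine/laminin under compound exposure at 37C, 5% CO2. The 72 h radial glia migration distance comes from brightfield images, measured manually.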
# [4] = IUF_NPC2b_neuronal_migration_120hr: Leibniz Research Institute for Environmental Medicine (IUF) 120-hour Neural Progenitor Cell Migration Assay for Neuron Migration (NPC2b) (AID 2284300)
# Protocol: IUF_NPC2-5 is a cell-based, multiplexed assay that uses hNPC, a human primary neural progenitor cells, with measurements taken at 72 or 120 hours after chemical dosing in a 96-well plate. Human neural progenitor cells (hNPC) are generated from human fetal brain cortex at gestational week (GW) 16-19. In the neural progenitor cell migration and differentiation assay (NPC2-5), hNPCs grown as spheres are plated on an extracellular matrix and migrate and differentiate out of the sphere core. The processes radial glia migration, neuronal and oligodendrocyte migration as well as neuronal differentiation, neuronal morphology and oligodendrocyte differentiation are studied using automated phase contrast imaging and automated fluorescence imaging in combination with high content image analysis. In parallel, the cell viability is assessed using an alamar blue viability assay and the cytotoxicity using a lactate dehydrogenase dependent membrane integrity assay.IUF_NPC2b_neuronal_migration_120hr is one of 12 assay components measured from the IUF_NPC2-5 assay. Neuronal migration distance at 120 hr is the mean distance of all neurons from the edge of the sphere core to each individual neuron (see IUF_NPC3_neuronal_differentiation_120hr). Neuronal migration is normalized to radial glia migration distance at 120 hr.Data from the IUF_NPC2b_neuronal_migration_120hr component was analyzed at the endpoint IUF_NPC2b_neuronal_migration_120hr in the positive analysis fitting direction relative to DMSO as the negative control and baseline of activity. Using a type of migration reporter, gain or loss-of-signal activity can be used to understand developmental effects.
# Culture protocol: After the cell expansion period the cells are cultured for up to four weeks in which they are passaged every week as described in 3.6. Between one to three days after passaging spheres at a size of 0.3 mm are picked for the test method. For the assessment of neural progenitor cell migration and differentiation, the spheres are plated on poly-D-lysine/laminin coated 96-well flat bottom plates in differentiation medium (N2) to initiate migration and differentiation. Thereby one 0.3 mm big sphere is plated in the middle of a well. The differentiation medium consists of DMEM and Ham's F12 at a ratio of 3 to 1 supplemented with 1% N2 and 1% penicillin and streptomycin. Within 5 days NPCs radially migrate out of the sphere core and differentiate into radial glia cells (nestin positive), neurons (TUBB3 positive), oligodendrocytes (O4 positive) and astrocytes (GFAP positive). Cultivation during the test method is performed at 37C and 5% CO2 at a ph of 7.2-7.6.Exposure: 0.3 mm big hNPC are plated in the already prepared test conditions. Exposure starts at day 0 of differentiation and is continued over five days of differentiation until the experiment is terminated. Cells are fed with fresh medium at day 3 of differentiation. Therefore, half of the test condition solution (e.g. solvent control or compound dilution) is replaced by freshly prepared test condition solution.Test Method: Migration distance and cytotoxicity is determined after 72 hours based on brightfield images of each well. The assay is terminated by the assessment of cell viability and cytotoxicity as well as cell fixation after 120 h. Immunocytochemistry is performed for Hoechst positive nuclei, TUBB3 positive neurons and O4 positive oligodendrocytes. On the ICC images, migration after 120 hours, neuronal and oligodendrocyte number, neuronal morphology and neuron/oligodendrocyte specific migration is assessed. immunocytochemical staining (ICC) generates an image for each sphere. The plates are scanned using an automated high content imaging device and all nuclei and their positions are determined automatically based on their intensity and size. Images are imported to the Omnisphero software to run the image analysis that measures the following endpoints. […]
# [5] = IUF_NPC3_neuronal_differentiation_120hr: Leibniz Research Institute for Environmental Medicine (IUF) 120-hour Neuronal Differentiation Assay (NPC3) (AID 2284301)
# Method in brief: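 Value is percent TUBB3-positive neurons among Hoechst-stained nuclei in the migration area, scored by trained CNN after 120 h differentiation. Primary hNPC spheres on poly-D-lysine/laminin, N2 medium, continuous dosing from day 0, half-refeed day 3; DMSO reference.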
# [6] = IUF_NPC4_neurite_length_120hr: Leibniz Research Institute for Environmental Medicine (IUF) 120-hour Neuronal Morphology Assay for Neurite Length (NPC4) (AID 2284302)
# Method in brief: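 Neurite length, the mean in um across TUBB3-stained neurons, is derived by skeletonization of high-content images after 120 h differentiation. Compound exposure, 7 concentrations plus solvent control, ran from plating of hNPC spheres on poly-D-lysine/laminin, with medium half-replaced on day 3.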
# [7] = IUF_NPC5_oligodendrocyte_differentiation_120hr: Leibniz Research Institute for Environmental Medicine (IUF) 120-hour Oligodendrocyte Differentiation Assay (NPC5) (AID 2284304; active = hit-call score of the fitted dose curve at least 0.9, where 1 is the maximum)
# Method in brief: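 Oligodendrocyte differentiation scored as O4-positive cells, found by CNN image analysis, as percent of Hoechst-stained nuclei in the migration area. Scoring followed 5 days of exposure of plated hNPC neurospheres differentiating in DMEM/F12 N2 medium at 37C, with compound refreshed at day 3.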
# [8] = BSK_IMphg_SRB.Mphg: Macrophage Viability Assessment in the BioMAP Diversity Plus: IMphg Assay (AID 2284295); details: primary human endothelial cells with macrophages
# Method in brief: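 Cytotoxicity read-out: parallel cultures fixed with 10% TCA, stained with 0.1% sulforhodamine B, read at 560 nm. System combines venular endothelium and macrophages; sampled 24 h post-dosing, fitted positively relative to DMSO control.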
# [9] = read-out: Thrombomodulin, THBD (gene 7056); assay: BSK_LPS_Thrombomodulin: BioMAP Diversity Plus: LPS Assay for Thrombomodulin Biomarker Activity (AID 2284296); details: primary human HUVEC with PBMC
# Method in brief: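 Thrombomodulin on the surface of LPS-activated endothelial/PBMC co-cultures was quantified by ELISA at 24 hours post-dosing, with DMSO as baseline. Parallel SRB total-protein staining flagged overt cytotoxicity.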
# [10] = read-out: CD69, CD69 (gene 969); assay: BSK_LPS_CD69: BioMAP Diversity Plus: LPS Assay for CD69 Biomarker Activity (AID 2284303); details: primary human HUVEC with PBMC
# Method in brief: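 CD69 surface levels were read by ELISA after 24 h chemical treatment of an LPS-stimulated HUVEC plus PBMC co-culture; positive-direction fit against DMSO vehicle.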
smiles,measurement,setting,value
O=P(Oc1ccccc1)(Oc1ccccc1)Oc1ccccc1,outcome,[1],inactive
same,AC50,[2],11 µM (active)
same,outcome,[3],inactive
same,outcome,[4],inactive
same,outcome,[5],inactive
same,outcome,[6],inactive
same,outcome,[7],inactive
NC(=O)C(F)(F)C(F)(F)F,outcome,[8],inactive
same,outcome,[9],inactive
same,outcome,[10],inactive
O=S1(=O)OCC2C(CO1)C1(Cl)C(Cl)=C(Cl)C2(Cl)C1(Cl)Cl (centres undefined),outcome,[1],inactive
same,outcome,[2],inactive
same,outcome,[3],inactive
same,outcome,[4],inactive
same,outcome,[5],inactive
same,outcome,[6],inactive
same,AC50,[7],403 nM (active)
CCOc1ccc(C(C)(C)COCc2cccc(Oc3ccccc3)c2)cc1,outcome,[1],inactive
same,outcome,[2],inactive
same,outcome,[3],inactive
same,outcome,[4],inactive
same,outcome,[5],inactive
same,outcome,[6],inactive
same,outcome,[7],inactive
C=CC(=O)OCC(F)(F)C(F)F,outcome,[8],inactive
same,AC50,[9],30 µM (active) and 39 µM (active)
same,AC50,[10],43.8 µM (active)
same,outcome,[10],inactive
O=C(O)C(F)(F)OC(F)(F)C(F)(F)OC(F)(F)C(=O)O,outcome,[8],inactive
same,outcome,[9],inactive
same,outcome,[10],inactive
CC(C)(C)c1ccccc1OP(=O)(Oc1ccccc1)Oc1ccccc1,outcome,[1],inactive
same,AC50,[2],10 µM (active)
same,outcome,[3],inactive
same,outcome,[4],inactive
same,outcome,[5],inactive
same,outcome,[6],inactive
same,AC50,[7],4350 nM (active)
OCC(F)(F)OC(F)(F)C(F)(F)OC(F)(F)C(F)(F)OC(F)(F)CO,outcome,[8],inactive
same,AC50,[9],4.54 µM (active)
same,outcome,[9],inactive
same,outcome,[10],inactive
COP(=O)(CCC(=O)NCO)OC,outcome,[9],inactive
same,AC50,[10],0.15 µM (active)
same,outcome,[10],inactive
OCC(F)(F)OC(F)(F)C(F)(F)OC(F)(F)CO,outcome,[8],inactive
same,outcome,[9],inactive
same,outcome,[10],inactive
O=C(O)C(F)(F)C(F)(F)C(=O)O,outcome,[8],inactive
same,outcome,[9],inactive
same,outcome,[10],inactive
FC(F)(F)C(F)(C(F)(F)F)C(F)(F)C(F)(F)CC1CO1 (centres undefined),outcome,[8],inactive
same,outcome,[9],inactive
same,outcome,[10],inactive
